The supplement of paper PMC8975748
Counter-ions that a name gives are not always drawn. ± gives the standard deviation of the averaged measurements.

Columns and labels:
[1] = test system: Saccharomyces cerevisiae BY4741 SeMeCo community; assay: mean cell size (pixel area) (pixels); higher = larger cells; details: 10 µM; 24 h; SM minimal medium
Method in brief: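 A Saccharomyces cerevisiae BY4741 community carrying four plasmids, each with a fluorescent marker and each complementing one auxotrophy, was exposed for 24 h to drug at a final 10 µM in SM medium in acoustically predosed 384-well plates. The overnight preculture (OD600 = 1.0) was diluted to OD600 = 0.3 before 70 µl was added per well. Cells were then fixed with paraformaldehyde, imaged by automated confocal microscopy and analysed in Harmony to derive mean cell pixel area per well, averaged over 3 replicates. Same SeMeCo high-content imaging drug screen: Selleck FDA-approved drugs at 10 µM, 24 h in SM medium, 384-well plates, 3 replicates.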

[2] = test system: Saccharomyces cerevisiae BY4741 SeMeCo community; assay: z-score of subpopulation abundance vs DMSO median, subpopulation auxotrophic for L; higher = larger share of this subpopulation than in DMSO controls; details: 10 µM; 24 h; SM minimal medium; subpopulation (auxotrophy): L
Method in brief: (§1)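 Cells of a Saccharomyces cerevisiae BY4741 community, carrying four plasmids that each restored one auxotrophy and encoded a distinct fluorescent protein, were pre-grown overnight to OD600 1.0 and diluted to 0.3. A 70 µl volume was added to 384-well plates acoustically predosed with library drugs (10 µM final) and grown 24 h in minimal SM medium. After paraformaldehyde fixation, automated confocal microscopy was used, with single-auxotroph fluorescent strains for thresholds and autofluorescence correction. The abundance of each subpopulation was scored as a z-score against the vehicle-well median.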

[3] = test system: Saccharomyces cerevisiae BY4741 SeMeCo community; assay: z-score of subpopulation abundance vs DMSO median, subpopulation auxotrophic for U; higher = larger share of this subpopulation than in DMSO controls; details: 10 µM; 24 h; SM minimal medium; subpopulation (auxotrophy): U
Method in brief: as §1

[4] = test system: Saccharomyces cerevisiae BY4741 SeMeCo community; assay: z-score of subpopulation abundance vs DMSO median, subpopulation auxotrophic for LU; higher = larger share of this subpopulation than in DMSO controls; details: 10 µM; 24 h; SM minimal medium; subpopulation (auxotrophy): LU
Method in brief: as §1

[5] = test system: Saccharomyces cerevisiae BY4741 SeMeCo community; assay: z-score of subpopulation abundance vs DMSO median, subpopulation auxotrophic for LM; higher = larger share of this subpopulation than in DMSO controls; details: 10 µM; 24 h; SM minimal medium; subpopulation (auxotrophy): LM
Method in brief: as §1

[6] = test system: Saccharomyces cerevisiae BY4741 SeMeCo community; assay: z-score of subpopulation abundance vs DMSO median, subpopulation auxotrophic for HM; higher = larger share of this subpopulation than in DMSO controls; details: 10 µM; 24 h; SM minimal medium; subpopulation (auxotrophy): HM
Method in brief: as §1

[7] = test system: Saccharomyces cerevisiae BY4741 SeMeCo community; assay: z-score of subpopulation abundance vs DMSO median, subpopulation auxotrophic for HU; higher = larger share of this subpopulation than in DMSO controls; details: 10 µM; 24 h; SM minimal medium; subpopulation (auxotrophy): HU
Method in brief: as §1

[8] = test system: Saccharomyces cerevisiae BY4741 SeMeCo community; assay: z-score of subpopulation abundance vs DMSO median, subpopulation auxotrophic for UM; higher = larger share of this subpopulation than in DMSO controls; details: 10 µM; 24 h; SM minimal medium; subpopulation (auxotrophy): UM
Method in brief: as §1

[9] = test system: Saccharomyces cerevisiae BY4741 SeMeCo community; assay: z-score of subpopulation abundance vs DMSO median, subpopulation auxotrophic for HL; higher = larger share of this subpopulation than in DMSO controls; details: 10 µM; 24 h; SM minimal medium; subpopulation (auxotrophy): HL
Method in brief: as §1

[10] = test system: Saccharomyces cerevisiae BY4741 SeMeCo community; assay: z-score of subpopulation abundance vs DMSO median, subpopulation auxotrophic for HLU; higher = larger share of this subpopulation than in DMSO controls; details: 10 µM; 24 h; SM minimal medium; subpopulation (auxotrophy): HLU
Method in brief: as §1

[11] = test system: Saccharomyces cerevisiae BY4741 SeMeCo community; assay: z-score of subpopulation abundance vs DMSO median, subpopulation auxotrophic for HLM; higher = larger share of this subpopulation than in DMSO controls; details: 10 µM; 24 h; SM minimal medium; subpopulation (auxotrophy): HLM
Method in brief: as §1

[12] = test system: Saccharomyces cerevisiae BY4741 SeMeCo community; assay: z-score of subpopulation abundance vs DMSO median, subpopulation auxotrophic for HUM; higher = larger share of this subpopulation than in DMSO controls; details: 10 µM; 24 h; SM minimal medium; subpopulation (auxotrophy): HUM
Method in brief: as §1

[13] = test system: Saccharomyces cerevisiae BY4741 SeMeCo community; assay: z-score of subpopulation abundance vs DMSO median, subpopulation auxotrophic for HLUM; higher = larger share of this subpopulation than in DMSO controls; details: 10 µM; 24 h; SM minimal medium; subpopulation (auxotrophy): HLUM
Method in brief: as §1

[14] = test system: Saccharomyces cerevisiae BY4741 SeMeCo community; assay: z-score of prototroph abundance vs DMSO median; higher = larger share of this subpopulation than in DMSO controls; details: 10 µM; 24 h; SM minimal medium; subpopulation (auxotrophy): Prototroph
Method in brief: as §1

[15] = test system: Saccharomyces cerevisiae BY4741 SeMeCo community; assay: z-score of subpopulation abundance vs DMSO median, subpopulation auxotrophic for H; higher = larger share of this subpopulation than in DMSO controls; details: 10 µM; 24 h; SM minimal medium; subpopulation (auxotrophy): H
Method in brief: as §1

[16] = test system: Saccharomyces cerevisiae BY4741 SeMeCo community; assay: z-score of subpopulation abundance vs DMSO median, subpopulation auxotrophic for LUM; higher = larger share of this subpopulation than in DMSO controls; details: 10 µM; 24 h; SM minimal medium; subpopulation (auxotrophy): LUM
Method in brief: as §1

SMILES	mean cell size [1]	z-score of subpopulation abundance [2]	z-score of subpopulation abundance [3]	z-score of subpopulation abundance [4]	z-score of subpopulation abundance [5]	z-score of subpopulation abundance [6]	z-score of subpopulation abundance [7]	z-score of subpopulation abundance [8]	z-score of subpopulation abundance [9]	z-score of subpopulation abundance [10]	z-score of subpopulation abundance [11]	z-score of subpopulation abundance [12]	z-score of subpopulation abundance [13]	z-score of prototroph abundance [14]	z-score of subpopulation abundance [15]	z-score of subpopulation abundance [16]
N=C(N)NC(=N)N1CCOCC1 [Moroxydine HCl]	12.4 ± 0.078	-0.09	0.43	0.31	0.58	-0.15	-0.45	0.37	-0.09	0.08	-0.37	-0.28	-0.61			
COc1ccc(CCN(C)CCCC(C#N)(c2ccc(OC)c(OC)c2)C(C)C)cc1OC (centres undefined) [Verapamil HCl]	12.6 ± 0.13	0.1		-0.58	0	-0.27	0.54	0.03	0.26	0.26	0.44	0.05	0.13	-0.19	0.46	0.79
C[C@]12CCC(=O)C=C1[C@@H]1C[C@@H]1[C@H]1[C@@H]3[C@@H]4C[C@@H]4[C@@]4(CCC(=O)O4)[C@@]3(C)CC[C@@H]12 [Drospirenone]	12.53 ± 0.089	-0.08	-0.17	0.11	1.26	0.03	0.03	-0.14	0.14	0.26	0.31	-0.41	-0.05	-0.22	-0.17	
CCCCCCCCCCCC(=O)O [Lauric Acid]		-0.6		-0.2	-0.8	-0.82	-0.42	0.3	-1.05	-0.82	-1.21	-0.04	-0.48	0.84	-1.48	-0.68
O=C([O-])CC(O)(CC(=O)[O-])C(=O)[O-].O=C([O-])CC(O)(CC(=O)[O-])C(=O)[O-].[Bi+3].[K+].[K+].[K+].[K+].[K+] [Bismuth Subcitrate Potassium]		2.37	-0.49	1.34	-1.07	-1.66	2.94	-2.69	4.34	3	1.76	-1.79	0.65		3.24	
OCCN1CCN(CC/C=C2/c3ccccc3Sc3ccc(C(F)(F)F)cc32)CC1 [Flupenthixol dihydrochloride]	12.24 ± 0.076	1.34	-0.72	0.47	0.75		0.56	-0.35	0.88	0.47	0.33	-0.33	-0.47	-0.24	0.73	
CNCCCC1c2ccccc2C=Cc2ccccc21 [Protriptyline hydrochloride]	12.4 ± 0.15	-0.45	0.84	0.57		-0.42	0.37	0.52	0.25	0.54	-0.07	0.54	-0.01	-0.57	0.19	0.28
